Results filed as inconclusive are left out. Activity calls are given as the source filed them. Calls follow the shape of the dose curve; as a rule, active = well fitted curve in the direction sought with a large enough effect; inconclusive = small, poorly fitted or top-dose-only effect, or another doubt; inactive = no such curve, though single readings can be large or run the other way.
experiment: qHTS Assay for Inhibitors of Histone Lysine Methyltransferase G9a: Hit Confirmation in b-rIgG Counterscreen; conditions: AlphaScreen b-rIgG bead counterscreen, signal interference; series mostly up to 55.7 µM
Excerpt: Methylated lysines, on the N-terminal tails of histone proteins serve as epigenetic markers to recruit factors that can then modify local chromatin structure to lead to functional consequences. G9a and other members of the SUV39 family of the SET domain-containing superfamily of histone lysine methyltransferases (HMT) have been identified to specifically methylate Lys9 of histone H3 (H3K9). G9a catalyzes the mono- and di-methylation of H3K9 in mammalian euchromatic regions, where the resulting H3K9me2 is indicative of transcriptional repression. […] The inhibition of G9a will result in transcriptional activation and work synergistically with DNA methyltransferase and histone deacetylase inhibitors, to kill cancer cells. This qHTS assay for identification of G9a inhibitors is a chemiluminescence based AlphaScreen (PerkinElmer). Methylation of biotinylated-histone peptide is measured through specific antibody-based detection, in conjunction with streptavidin-coated donor and anti-IgG antibody-coated acceptor beads. The method is particularly well suited for detection of inhibitors acting by the desired histone peptide competitive mechanism and is applicable to testing other HMTs. Although AlphaScreen has significant advantages with its utility in a variety of epigenetic target assays, the primary screening data provided in this deposition should be used with caution due to the prevalence of screening artifacts. Because an AlphaScreen counterscreen is highly recommended to be run against any putative actives to eliminate non specific artifacts, this assay was used as a counterscreen. Quinn et al. A chemiluminescence-based method for identification of histone lysine methyltransferase inhibitors. Mol Biosyst 6(5): 782-8. 2010. PMID: 20567762 [2] Baell,Holloway. New substructure filters for removal of pan assay interference compounds (PAINS) from screening libraries and for their exclusion in bioassays. J Med Chem. 53(7):2719-40. 2010. PMID: 20131845 NIH Chemical Genomics Center [NCGC] NIH Molecular Libraries Probe Production Network [MLPCN] MLPCN Grant: MH084681-02 Assay Submitter (PI): Structural Genomic Consortium - Toronto, Peter Brown
Biotinylated rabbit-IgG (b-rIgG) (Santa Cruz Biotechnology, Inc., Santa Cruz, CA) was added to 1,536-well plates in a 3 uL dispense. Compounds were added in a 23 nL pin-transfer step, and plates were incubated at room temperature for 15 min. Streptavidin-coated donor and anti-rIgG acceptor AlphaScreen beads were added (1 uL) for final concentrations of 20 ug/mL each bead and 1 nM b-rIgG, and plates read on the Envision after a 15 min incubation at room temperature in the dark.

| Structure (SMILES) | outcome |
| --- | --- |
| CN1CSC(=S)N(C)C1 | inactive |
| O=C1NC(=O)N(CCc2ccc(F)cc2)C(=O)/C1=C/C=C/c1ccccc1 | inactive |
| NCCc1c[nH]c2ccc(O)cc12 | inactive |
| C/C(O)=C(\C#N)C(=O)Nc1cc(Br)ccc1Br | inactive |
| CCCN(CCC)CCc1c[nH]c2ccc(C(N)=O)cc12 | inactive |
| Oc1ccc2c3c1O[C@H]1[C@@H](O)CC[C@@]4(O)C(C2)N(CC2CCC2)CCC314 (some centres not stated) | inactive |
| COc1ccc(OC)c(N2C(=O)NC(=O)/C(=C\c3ccc([N+](=O)[O-])s3)C2=O)c1 | inactive |

From PubChem BioAssay AID588346 (National Center for Advancing Translational Sciences (NCATS), 2011)
